Pf growth 48h: inhibits P. falciparum growth in the first generation, 48 h. AID 504832. Potency, µM (titrated, usually from 28.7 µM), without a hit: top-dose activity change, negative = inhibition, hits mostly inhibitors. 310,000 compounds, 5.9% hits. P. falciparum luciferase growth in erythrocytes, 48 h; also: potency is read from the fitted curve at half-maximal effect; % is scaled to controls: 0 for no effect and ±100 for the full control effect
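Luciferase-expressing P. falciparum in infected erythrocytes (2% hematocrit, 0.1% parasitemia final) in RPMI 1640/0.5% Albumax were exposed to compound for 48 hours at 37 C, 5% CO2; growth read as luminescence.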
Sm TGR block: inhibitors of Schistosoma mansoni thioredoxin glutathione reductase | purified TGR, DTNB reduction, TNB absorbance 405 nm | Potency, µM (doses to about 114 µM), for inactives: at the top dose activity change, negative = inhibition, actives largely listed as inhibitors | 360,000 compounds, 3% hits | AID 485364; also: potency is read from the fitted curve at half-maximal effect; % is scaled to controls: 0 for no effect and ±100 for the full control effect; nearly all actives have a fitted effect of over 60% in size
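TGR 20 nM + NADPH 100 uM (dispensed conc.), cpd preinc 15 min RT; start with NADPH (500 uM addition) then DTNB (15 mM addition). Kinetic TNB absorbance, 405 nm filter. Four-parameter Hill fit across titration.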
HCV inh: blocks hepatitis C virus | Huh7.5.1 HCVcc-Cre infection, luciferase reporter, 44 h | Potency, µM (highest dose often 41.8 µM), inactives show top-dose activity change, negative = inhibition, usual class: inhibitors | 340,000 compounds, 3.4% hits | AID 651820; also: potency is read from the fitted curve at half-maximal effect; % is scaled to controls: 0 for no effect and ±100 for the full control effect
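Cells (1,000/well) were plated 4 h before compound, then infected with HCVcc-Cre virus (~0.5 moi). After 44 h further culture, infection was read as luciferase luminescence following a 15 min substrate incubation at room temperature.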
HCMV inh: blocks human cytomegalovirus replication. activity change, negative = inhibition, % at 57.5 µM. AID 1259415. HFF cells, HCMV-luciferase reporter, 72 h; stronger effect = lower value. 410,000 compounds, 4.5% hits; in the data active = activity change below about -60%; inconclusive = no clear call, values can overlap the other calls; inactive = above about -39%; also: % is scaled to controls: 0 for no effect and ±100 for the full control effect
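Steps: HFFs plated, 16 h 37C; compounds added; HCMV-luciferase added to MOI 1 PFU/cell; 72 h 37C; OneGlo reagent, 5 min room temperature; luminescence read, normalized to controls.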
Pf growth 96h: inhibits malaria parasite growth, 96 h; P. falciparum luciferase reporter growth, 96 h; Potency, µM (series often up to 28.7 µM), without a hit: at the top dose activity change, negative = inhibition, most hits filed as inhibitors; 320,000 compounds, 6.9% hits; AID 504834; also: potency is read from the fitted curve at half-maximal effect; % is scaled to controls: 0 for no effect and ±100 for the full control effect
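Plates of compound plus infected erythrocytes (2% hematocrit, 0.05% parasitemia final) incubate 96 hours, 37 C, 5% CO2. Detection reagent added; reduced luminescence from the parasites' luciferase reporter flags inhibition.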
SARS PLP yeast: SARS-CoV PLP inhibition in yeast; Potency, µM (series often up to 32.9 µM), for the others: at the highest dose activity, positive = growth rescue, hits mostly activators; 330,000 compounds, 0.19% hits; AID 485353; S. cerevisiae expressing SARS-CoV PLpro, growth rescue; calls by dose curve; also: potency is read from the fitted curve at half-maximal effect; 0% is about no effect; nearly all actives have a fitted effect of over 55% in size
* = called active by the depositor; i = inactive; ? = inconclusive; . = no result given; [ ] = another dose, or the depositor's remark. Compounds with a hit are over-represented: about 15% of the library has one in this group of screens. Unless noted, calls follow the shape of the dose curve; as a rule, active = well fitted curve in the direction sought with a large enough effect; inconclusive = small, poorly fitted or top-dose-only effect, or another doubt; inactive = no such curve, though single readings can be large; an effect the other way counts as inactive or inconclusive.

SMILES | Pf growth 48h | Sm TGR block | HCV inh | HCMV inh | Pf growth 96h | SARS PLP yeast
CCOc1ccc(CCNC(=O)CCCn2nc(C)c3c(C)n(-c4ccccc4)nc3c2=O)cc1 | -10% | 0% | ? | ? | 13µM* | 15%
O=C(Nc1nncs1)c1cccc(S(=O)(=O)N2CCc3ccccc32)c1 | 10% | 2% | 1% | -23 | 18% | 0%
CC(=O)c1cccc(NC(=O)Nc2cnn(Cc3ccc(Cl)cc3Cl)c2)c1 | . | -9% | -28% | -38 | 9.3µM* | -3%
CCSc1nc2ccccc2[nH]1 | 17% | 0% | 4% | 0 | 10% | 12%
Cc1ccsc1/C=N/NC(=O)c1cc(-c2ccncc2)nc2ccccc12 | ? | -4% | ? | -95* | ? | -9%
COc1ccc(NC(=O)COC(=O)C(NC(=O)c2ccc(C)cc2)C(C)C)cn1 (stereo unspecified) | . | . | -17% | -5 | . | 1%
CCCc1cc(=O)[nH]c(SCC(=O)c2[nH]c(C)c(C(=O)OCC)c2C)n1 | 6% | -24% | 11µM* | 45 | -14% | 23%
CN(C)CCN(Cc1ccccc1)S(=O)(=O)c1ccc2[nH]c(=O)ccc2c1 | . | 1% | . | 11 | . | .
CCCOc1ccc(/C=C/C(=O)OCC(=O)N(C)c2c(N)n(Cc3ccccc3)c(=O)[nH]c2=O)cc1OCC | -11% | -3% | ? | -27 | ? | -1%
C[C@H](CO)N1C[C@H](C)[C@@H](CN(C)S(=O)(=O)c2ccccc2)Oc2c(NS(=O)(=O)c3ccccc3)cccc2C1=O | . | . | 34% | 19 | . | 3%
COc1cc2c(cc1OC)CN(c1ccc(C(F)(F)F)cn1)CC2 | 19% | 3% | ? | -35 | 38% | -6%
CSc1ccc(/C=C(/Sc2nnc(-c3ccccc3)o2)C(=O)O)cc1 | 7% | 0% | -25% | -69* | 23% | 4%
CSC(=NC#N)N1CCN(C(=NC#N)SC)CC1 | 9.3µM* | . | -7% | -9 | 2% | 1%
CCc1ccccc1OCC(=O)Nc1cc(S(=O)(=O)N2CCOCC2)ccc1N1CCCCC1 | 2.9µM* | -4% | 11µM* | -28 | 1µM* | 2%
COc1ccccc1C(=O)NCCOc1ccc(C(C)(C)C)cc1 | ? | 2% | -20% | -15 | 15µM* | -3%
COc1cccc(-n2c(C)nc3c(cnn3-c3ccc(C)cc3)c2=O)c1 | ? | 4% | ? | ? | ? | -5%
CCOC(=O)Nc1ccc2nc3n(c(=O)c2c1)CCCCC3 | 34% | -29% | -24% | -24 | 0% | -3%
Oc1ccc(-c2csc(Nc3ncccn3)n2)cc1 | 377% | 6% | -30% | 23 | 4.1µM* | -4%
S=C(Nc1ccccc1)NC1CCN(Cc2ccccc2)CC1 | 0% | 33% | -10% | -31 | ? | 0%
C=C1C(=O)C2=CC1CCC(=O)C1(C)CCC(OC(C)=O)C(C)(C)C1CC2O (stereo unspecified) | . | . | 11µM* | -99* | . | .
COc1ccc(C(C)=O)cc1CN(C)C | 19% | 5µM* | 17% | -18 | 20% | .
CCS(=O)(=O)c1oc(-c2ccc(F)cc2)nc1S(=O)(=O)c1ccc(Br)cc1 | . | 0.63µM* | . | -99* | . | .
Cc1ccc(C)c(-n2nnnc2SCC(=O)c2ccc3c(c2)NC(=O)CO3)c1 | ? | -5% | ? | -84* | -38% | -10%
CSc1ccc(/C=N/NC(=O)CNc2cccc3ccccc23)cc1 | 3% | 5% | 2% | 2 | 10% | 6%
Cc1nc2ccc(NS(=O)(=O)c3ccc(Br)cc3)cc2s1 | -7% | -5% | ? | -60* | ? | -1%
CCOC(=O)COc1nc(-c2ccc(C)cc2)cc(-c2ccco2)c1C#N | -2% | -2% | 1% | ? | 4% | 1%

Screens: PubChem BioAssay, National Center for Advancing Translational Sciences (NCATS)
